According to PubChem BioAssay AID720504 (National Center for Advancing Translational Sciences (NCATS), 2013):
About 10,000 (2.8%) of roughly 360,000 compounds were called active. Inconclusive results (about 4%) are left out. The sample as a whole holds a higher share of actives than the screen did. A number with no mark means an inactive call. Calls follow the shape of the dose curve; as a rule, active = well fitted inhibition curve with a large enough effect; inconclusive = small, poorly fitted or top-dose-only effect; inactive = flat fitted curve, though single readings scatter.

Each molecule was assayed against Serine/threonine-protein kinase PLK1 (Homo sapiens) (UniProt P53350) (assay: qHTS for Inhibitors of PLK1-PDB (polo-like kinase 1 - polo-box domain): Primary Screen). Settings: Plk1 PBD binding of FITC phosphopeptide, fluorescence polarization.
% is scaled to controls: 0 for no effect and ±100 for the full control effect; potency is read from the fitted curve at half-maximal effect.
Also: nearly all actives have a fitted effect of over 65% in size.
For max response, negative = inhibition in this document: series mostly up to about 57 µM.

Serine/threonine-protein kinase PLK1 (Homo sapiens), sequence (P53350 whole entry, looked up, the tested form may be a part): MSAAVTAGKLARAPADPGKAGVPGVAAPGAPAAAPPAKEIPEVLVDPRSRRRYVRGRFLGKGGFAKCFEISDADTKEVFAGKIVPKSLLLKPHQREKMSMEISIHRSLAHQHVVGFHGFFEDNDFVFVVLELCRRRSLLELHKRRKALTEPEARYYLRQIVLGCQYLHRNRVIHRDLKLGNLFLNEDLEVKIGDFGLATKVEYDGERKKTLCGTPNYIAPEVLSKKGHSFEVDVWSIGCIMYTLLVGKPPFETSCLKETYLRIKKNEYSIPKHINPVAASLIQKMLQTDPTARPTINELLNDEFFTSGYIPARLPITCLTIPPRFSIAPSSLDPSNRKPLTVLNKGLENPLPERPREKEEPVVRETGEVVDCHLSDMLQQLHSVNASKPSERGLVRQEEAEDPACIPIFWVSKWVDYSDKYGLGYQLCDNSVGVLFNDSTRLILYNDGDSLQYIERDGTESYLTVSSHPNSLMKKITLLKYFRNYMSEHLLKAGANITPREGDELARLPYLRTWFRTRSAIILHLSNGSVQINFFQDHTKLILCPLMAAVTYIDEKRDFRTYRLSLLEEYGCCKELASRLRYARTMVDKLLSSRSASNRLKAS

Row | Structure (SMILES) | max response, negative = inhibition | Potency
1 | CCn1c(SCC(=O)c2ccc(Cl)s2)nnc1-c1cccs1 | -17.2% | 
2 | C=CCn1cnc2scc(-c3ccccc3)c2c1=O | -4% | 
3 | CCCCC(=O)N(C)c1c(CC)nc2c(OCc3ccc(S(C)(=O)=O)cc3)cccn12 | -6.21% | 
4 | CCC(C)(C)NC(=O)C(c1cccc(OC)c1OC)N(CC(C)C)C(=O)CCC(=O)Nc1cc(C)on1 (stereo not drawn) |  | 10.6 µM (active)
5 | CN(C)C(=O)c1cccc(-c2cnc3sc(NCc4ccc5c(c4)OCO5)nn23)c1 | -3.28% | 
6 | Nc1nc2cc(Cl)ccc2n1N | -1.19% | 
7 | COc1cccc(-c2nc3nc(C)cc(C)n3c2NC2CCCCC2)c1 | -13.3% | 
8 | CC(=O)Nc1ccccc1NC(=O)c1cc(C)cc(C)c1 |  | 9.47 µM (active)
9 | CC(C)(C)C(=O)c1c(N)[nH]c(C(=O)c2ccccc2)c1-c1ccc(F)cc1 | 2.51% | 
10 | Cc1ccc(C(=O)N2CC(=O)Nc3ccc(F)cc3C2c2ccc(F)cc2)cc1 (stereo not drawn) | 1.6% | 
11 | Nc1ccc(-c2nnc(-c3ccc(-c4ccccc4)cc3)o2)cc1 |  | 13.4 µM (active)
12 | COc1ccc(N2C(=O)CC(Sc3n[nH]c(-c4ccc(C)cc4)n3)C2=O)cc1 (stereo not drawn) |  | 18.9 µM (active)
13 | CN1C(=O)c2cccc3c(N)ccc(c23)C1=O |  | 3.36 µM (active)
14 | Cc1cccc(CN2CCN(C3CN(Cc4cn(Cc5ccccc5F)nn4)S(=O)(=O)C3)CC2)c1 (stereo not drawn) | 3.36% | 
15 | O=C(CSc1nnnn1C1CCCC1)N1CCCCC1 | -1.23% | 
16 | COc1ccc(-c2nn(-c3ccccc3)cc2/C=C2/SC(=S)N(CCCC(=O)O)C2=O)c(C)c1 |  | 29.9 µM (active)
17 | C#CCNC(=O)C[C@@H]1C[C@@]2(C(=O)OCC)CCCC=C2N(Cc2ccco2)C1=O | -6.05% | 
18 | Cc1nonc1C(=O)N/N=C/c1ccc(O)cc1 | -1.21% | 
19 | COCCNc1nc(NCc2ccc(NC(C)=O)cc2)c2sccc2n1 | -10.2% | 
20 | O=C(c1ccc(Oc2ccc(Cl)cc2)c([N+](=O)[O-])c1)N1CCCC1 | -8.04% | 
21 | CC(C)c1ccc(NC(=S)NC2CC3C=CC2C3)cc1 (stereo not drawn) | -23.1% | 
22 | C[C@@H]1CN([C@H](C)CO)S(=O)(=O)c2ccc(C#C[C@@H](C)O)cc2O[C@@H]1CN(C)Cc1ccc(-c2ccccc2)cc1 | -3.99% | 

Row | Structure (SMILES) | max response, negative = inhibition | Potency
23 | CC(C)C1Cc2[nH][nH]c(=O)c2C(c2ccc(Cl)cc2)O1 (stereo not drawn) | -26.3% | 
24 | CC(=O)Nc1ccc(S(=O)(=O)Nc2nccc(/C=C/c3ccccc3F)n2)cc1 | -13.8% | 
25 | Cc1nn(-c2ccc(F)cc2)c(Cl)c1/C=C(/CCC(=O)O)c1nc2ccccc2s1 |  | 59.7 µM (active)
26 | COCCCNC(=O)c1cccc2c(-c3ccc(O)c(OC)c3)coc12 | -12.1% | 
27 | CC(=O)N1CCc2c(sc(NC(=O)CCS(=O)(=O)c3ccccc3)c2C#N)C1 | -11.3% | 
28 | Cc1ccc(Cn2c(C)c(C(=O)NCc3ccccc3C(F)(F)F)sc2=O)cc1 | -12.2% | 
29 | CCn1c(CNC(=O)c2ccccc2)nnc1SCC(=O)N1CCN(c2ccccc2)CC1 | -1.21% | 
30 | CCc1nc2c(OCC(=O)C(C)(C)C)cccn2c1N(C)C(=O)c1ccccc1F | -11% | 
31 | COc1ccc(S(=O)(=O)N(C)C)cc1NC(=O)CSc1ncccn1 |  | 15 µM (active)
32 | CCCc1nc2ccccc2n1C(C)C(=O)NC(C)(C)C (stereo not drawn) | -5.55% | 
33 | O=C(Cn1c[n+](CC(=O)c2ccc([N+](=O)[O-])cc2)cn1)c1ccc([N+](=O)[O-])cc1 | -8% | 
34 | COc1ccc(NC(=O)/C(C#N)=C\c2cc(OC)c(OCc3ccc(C(=O)O)cc3)cc2Br)cc1 |  | 10.6 µM (active)
35 | COc1cc2ccc(C(C)=O)c(O)c2cc1OC | -1.98% | 
36 | Cn1c(NCc2cccnc2)nc2cc(-c3ccc(F)cc3)sc2c1=O | -3.07% | 
37 | CCCS(=O)(=O)NC(=O)C1(C)CCCN(C(=O)c2cccs2)C1 (stereo not drawn) | -11.7% | 
38 | O=C(O)c1ccccc1N=N/C(=N/Nc1cc(S(=O)(=O)O)ccc1O)c1ccccc1 |  | 16.8 µM (active)
39 | Cc1ccc(S(=O)(=O)N2CCN(S(=O)(=O)N3CCOCC3)CC2)cc1 | -4.72% | 
40 | CCOc1c(Br)cc(/C=C2\C(=O)N(CCC#N)N=C2C)cc1OC |  | 1.06 µM (active)
41 | CCOC(=O)N1CCN(S(=O)(=O)c2ccc(-n3cnnn3)cc2)CC1 | -22.3% | 
42 | CS(=O)(=O)c1ccc2c(c1)SC1=NC(=O)/C(=C/c3ccco3)C(=N)N12 | -3.25% | 
43 | CCc1c(-c2ccc(F)cc2)ncn1Cc1cccc(-c2ccccc2)c1 | -16% | 
